Data published in PubChem BioAssay (EPA / NIEHS).
Active and inactive are the calls of the source. The calls were made as follows: active = hit-call score of the fitted dose curve at least 0.9, where 1 is the maximum; inactive = score below 0.9.

How the values were obtained:
[1] = read-out: Monokine induced gamma interferon (MIG), CXCL9 (gene 4283); experiment: BSK_BE3C_MIG: BioMAP Diversity Plus: BE3C Assay for Monokine induced gamma interferon (MIG) Biomarker Activity (AID 2283035); conditions: primary human bronchial epithelial cells; actives raise or lower the signal
Outline: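 ELISA quantified MIG after 24 h exposure of primary bronchial epithelial cultures, analysed in both directions relative to DMSO. Cytotoxicity tracked in parallel cultures by sulforhodamine B staining.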

[2] = read-out: Transforming growth factor beta 1 (TGFb1), TGFB1 (gene 7040); experiment: BSK_BE3C_TGFb1: BioMAP Diversity Plus: BE3C Assay for Transforming growth factor beta 1 (TGFb1) Biomarker Activity (AID 2283036); conditions: primary human bronchial epithelial cells; actives raise or lower the signal
Outline: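 Bronchial epithelial primary cells are treated with test chemical, then TGF-b1 is quantified by ELISA after 24 hours. Values derive from bidirectional fitting against DMSO, with cytotoxicity checked by SRB staining in parallel cultures.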

[3] = read-out: Plasminogen activator inhibitor-1 (PAI1), SERPINE1 (gene 5054); experiment: BSK_BE3C_PAI1: BioMAP Diversity Plus: BE3C Assay for Plasminogen activator inhibitor-1 (PAI1) Biomarker Activity (AID 2283037); conditions: primary human bronchial epithelial cells; actives raise or lower the signal
Outline: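 Values derive from bidirectional fitting against DMSO baseline of PAI-1 levels, measured by ELISA in human bronchial epithelial cells 24 h after compound addition.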

[4] = read-out: urokinase plasminogen activator (uPA), PLAU (gene 5328); experiment: BSK_BE3C_uPA: BioMAP Diversity Plus: BE3C Assay for urokinase plasminogen activator (uPA) Biomarker Activity (AID 2283038); conditions: primary human bronchial epithelial cells; actives raise or lower the signal
Outline: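 Measured by ELISA: uPA from human primary bronchial epithelial cells 24 h after chemical treatment. Values derive from bidirectional curve fitting with DMSO serving as negative control. Total protein by SRB staining in parallel wells flagged overt cytotoxicity.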

[5] = read-out: Urokinase-type plasminogen activator receptor (uPAR), PLAUR (gene 5329); experiment: BSK_BE3C_uPAR: BioMAP Diversity Plus: BE3C Assay for Urokinase-type plasminogen activator receptor (uPAR) Biomarker Activity (AID 2283039); conditions: primary human bronchial epithelial cells; actives raise or lower the signal
Outline: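 Steps: dose human primary bronchial epithelial cells, incubate 24 h, measure uPAR by ELISA, then fit gain- or loss-of-signal response bidirectionally relative to DMSO.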

[6] = read-out: Interleukin-6 (IL6), IL6 (gene 3569); experiment: BSK_CASM3C_IL6: BioMAP Diversity Plus: CASM3C Assay for Interleukin-6 (IL6) Biomarker Activity for (AID 2283040); conditions: primary human coronary artery smooth muscle cells; actives raise or lower the signal
[7] = read-out: Tissue plasminogen activator (tPA), PLAT (gene 5327); experiment: BSK_BE3C_tPA: BioMAP Diversity Plus: BE3C Assay for Tissue plasminogen activator (tPA) Biomarker Activity (AID 2283041); conditions: primary human bronchial epithelial cells; actives raise or lower the signal
Outline: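 Gain- or loss-of-signal in tPA, measured by ELISA, derived by bidirectional fitting against DMSO. Cells: human primary bronchial epithelial; read at 24 h after chemical dosing.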

[8] = read-out: Interleukin-8 (IL8), CXCL8 (gene 3576); experiment: BSK_CASM3C_IL8: BioMAP Diversity Plus: CASM3C Assay for Interleukin-8 (IL8) Biomarker Activity (AID 2283042); conditions: primary human coronary artery smooth muscle cells; actives raise or lower the signal;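 also: IL-8 protein level quantified by ELISA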
[9] = read-out: Human Leukocyte Antigen - DR isotype (HLADR), HLA-DRA (gene 3122); experiment: BSK_CASM3C_HLADR: BioMAP Diversity Plus: CASM3C Assay for Human Leukocyte Antigen - DR isotype (HLADR) Biomarker Activity (AID 2283043); conditions: primary human coronary artery smooth muscle cells; actives raise or lower the signal;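 also: cell-surface HLA-DR protein level quantified by ELISA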
[10] = read-out: Macrophage colony-stimulating factor (MCSF), CSF1 (gene 1435); experiment: BSK_CASM3C_MCSF: BioMAP Diversity Plus: CASM3C Assay for Macrophage colony-stimulating factor (MCSF) Biomarker Activity (AID 2283044); conditions: primary human coronary artery smooth muscle cells; actives raise or lower the signal;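 also: M-CSF protein amount quantified by ELISA after 24 h exposure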
[11] = read-out: Low-density lipoprotein receptor (LDLR), LDLR (gene 3949); experiment: BSK_CASM3C_LDLR: BioMAP Diversity Plus: CASM3C Assay for Low-density lipoprotein receptor (LDLR) Biomarker Activity (AID 2283045); conditions: primary human coronary artery smooth muscle cells; actives raise or lower the signal;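 also: LDLR protein level on the cell surface quantified by ELISA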
[12] = read-out: Monocyte Chemoattractant Protein-1 (MCP1), CCL2 (gene 6347); experiment: BSK_CASM3C_MCP1: BioMAP Diversity Plus: CASM3C Assay for Monocyte Chemoattractant Protein-1 (MCP1) Biomarker Activity (AID 2283046); conditions: primary human coronary artery smooth muscle cells; actives raise or lower the signal;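 also: MCP-1 level quantified by ELISA 24 h after dosing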
[13] = BSK_CASM3C_Proliferation: Cell Proliferation Assessment in the BioMAP Diversity Plus: CASM3C Assay (AID 2283047); conditions: primary human coronary artery smooth muscle cells;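 also: sulforhodamine B total protein stain as relative cell number at 560 nm; sub-confluent cells exposed 48 h before staining; fitted both ways against DMSO so gain or loss of cell number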
[14] = read-out: Monokine induced gamma interferon (MIG), CXCL9 (gene 4283); experiment: BSK_CASM3C_MIG: BioMAP Diversity Plus: CASM3C Assay for Monokine induced gamma interferon (MIG) Biomarker Activity (AID 2283048); conditions: primary human coronary artery smooth muscle cells; actives raise or lower the signal;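 also: MIG protein level measured by ELISA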
[15] = read-out: serum amyloid A (SAA), SAA1 (gene 6288); experiment: BSK_CASM3C_SAA: BioMAP Diversity Plus: CASM3C Assay for serum amyloid A (SAA) Biomarker Activity (AID 2283049); conditions: primary human coronary artery smooth muscle cells; actives raise or lower the signal;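 also: SAA protein level quantified by ELISA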
[16] = BSK_CASM3C_SRB: Viability Assessment in the BioMAP Diversity Plus: CASM3C Assay (AID 2283050); conditions: primary human coronary artery smooth muscle cells;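 also: total protein by SRB staining as cytotoxicity measure in parallel cultures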
[17] = read-out: Thrombomodulin, THBD (gene 7056); experiment: BSK_CASM3C_Thrombomodulin: BioMAP Diversity Plus: CASM3C Assay for Thrombomodulin Biomarker Activity (AID 2283051); conditions: primary human coronary artery smooth muscle cells; actives raise or lower the signal;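 also: thrombomodulin protein level measured by ELISA 24 h after dosing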
[18] = read-out: Tissue Factor, F3 (gene 2152); experiment: BSK_CASM3C_TissueFactor: BioMAP Diversity Plus: CASM3C Assay for Tissue Factor Biomarker Activity (AID 2283052); conditions: primary human coronary artery smooth muscle cells; actives raise or lower the signal;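 also: cell surface tissue factor protein level read by ELISA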
[19] = read-out: Interferon-gamma inducible Protein 10 (IP10), CXCL10 (gene 3627); experiment: BSK_hDFCGF_IP10: BioMAP Diversity Plus: hDFCGF Assay for Interferon-gamma inducible Protein 10 (IP10) Biomarker Activity (AID 2283053); conditions: primary human foreskin fibroblasts; actives raise or lower the signal
Outline: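 Cells: human dermal foreskin fibroblasts. Exposure: 24 h post-dosing. Detection: IP-10 ELISA, with values expressed against DMSO controls and fitted in both directions.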

[20] = read-out: Urokinase-type plasminogen activator receptor (uPAR), PLAUR (gene 5329); experiment: BSK_CASM3C_uPAR: BioMAP Diversity Plus: CASM3C Assay for Urokinase-type plasminogen activator receptor (uPAR) Biomarker Activity (AID 2283054); conditions: primary human coronary artery smooth muscle cells; actives raise or lower the signal;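 also: cell-surface uPAR protein level quantified by ELISA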

Measured: AC50

O=C(CCCCCCCCc1cccnc1)N1CCC(C=C(c2ccccc2)c2ccccc2)CC1
inactive: [6] | [17] | [18]
active: [1] 27.9 µM | [2] 23.7 µM | [3] 19.3 µM | [4] 24.7 µM | [5] 17.9 µM | [7] 19.5 µM | [8] 38.3 µM | [9] 35 µM | [10] 38 µM | [11] 34.3 µM | [12] 38.2 µM | [13] 35.4 µM | [14] 38.3 µM | [15] 37.5 µM | [16] 39.1 µM | [19] 9 µM | [20] 39.2 µM

CCc1cc(SCc2sc(-c3ccc(C(F)(F)F)cc3)nc2CN2CCN(c3ccc(OC)cc3)CC2)ccc1OCC(=O)O
active: [1] 5.52 µM | [2] 5.17 µM | [3] 3.07 µM | [4] 5.31 µM | [5] 5.38 µM | [6] 20 µM | [7] 5.23 µM | [8] 34.1 µM | [9] 18.7 µM | [10] 36.1 µM | [11] 31.7 µM | [12] 37.4 µM | [13] 15.8 µM | [14] 39.1 µM | [15] 31.9 µM | [16] 30.1 µM | [17] 35.1 µM | [19] 2.18 µM | [20] 15.3 µM
inactive: [18]

CCCN(C1CCN(C(=O)C2CCNCC2)CC1)[C@@H]1CCc2ccc(OC)cc2C1
active: [11] 35 µM
inactive: all other assays above

CNCc1ccc(NC(=O)c2c[nH]c3c2C(=O)CCC3)cc1
inactive: all assays above

Nc1nc2ncc(CNc3ccc(C(=O)N[C@@H](CCC(=O)O)C(=O)O)cc3)nc2c(=O)[nH]1
inactive: all assays above

COCCOc1cc2cc(C(=O)NC3CCN(C(C)C)CC3)n(CC(=O)Nc3ccc(Cl)cn3)c2cn1
inactive: all assays above
